This note sets out measurements from the supplement of paper PMC4954754.

± gives the uncertainty stated by the source.

In this experiment the test system is HEK293T-Rex XBP1-RLuc. Briefly: XBP1-RLuc splicing reporter activation, triplicate, relative to 500 nM thapsigargin (% of thapsigargin); higher = stronger IRE1/XBP1s reporter activation. The settings on record: 6.8 µM; 18 h; screen: confirmation. How it is done:
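HEK293T-Rex cells stably expressing the ERSE-firefly luciferase (BiP promoter, ATF6-preferring) or XBP1-splicing Renilla luciferase (IRE1/XBP1s) reporter, 1536-well plates, compound at 6.8 µM for 18 hr at 37 °C; luminescence read […] and expressed as % activation = 100*(compound - median DMSO)/(median 500 nM thapsigargin - median DMSO). Primary screen was single-pass; confirmation screen in triplicate (mean ± SD).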
In the case of `CNc1ccc2oc(C[C@H]3O[C@@]4(CC[C@H]3C)O[C@H]([C@H](C)C(=O)c3ccc[nH]3)[C@H](C)C[C@H]4C)nc2c1C(=O)O`, the “XBP1-RLuc splicing reporter activation” value is 50 ± 2.1.

Regarding `O=C(CCCN1CCC2(CC1)C(=O)N(Cc1cccc(F)c1)CN2c1ccccc1)c1ccc(F)cc1`, the “XBP1-RLuc splicing reporter activation” value is 185 ± 9.3.

`CC(=O)NC1C(OC2OC(CC(O)C3OC(n4ccc(=O)[nH]c4=O)C(O)C3O)C(O)C(O)C2NC(=O)/C=C\CCCCCCCCCC(C)C)OC(CO)C(O)C1O` (stereo not given): the “XBP1-RLuc splicing reporter activation” value came out at 61.23 ± 0.33.

Take `O=C(CCCN1CCC2(CC1)C(=O)NCN2c1ccccc1)c1ccc(F)cc1`: the “XBP1-RLuc splicing reporter activation” value came out at 202 ± 6.1.

Consider `C/C=C(/C)C(=O)O[C@H]1C(C)=C2[C@H]([C@@H]1OC(=O)CCCCCCC)[C@@](C)(OC(C)=O)C[C@H](OC(=O)CCC)[C@@]1(O)[C@H]2OC(=O)[C@@]1(C)O`, for which the “XBP1-RLuc splicing reporter activation” value was 104.
